Data taken from the supplement of paper PMC8728848.
Only a selection was taken, and the strongest signals are over-represented in it overall.

System: Gal(b1-3)GlcNAc(b1-3)Gal(b1-4)Glc
Assay: glycan array binding signal (z-score within array); higher = stronger binding
Conditions: glycan notation: IUPAC condensed, linker removed
Procedure, shortened: (§1)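 Negative Z-scores can be read as non-binding. The Z-score is calculated within each array and then averaged across arrays of one protein sequence at different concentrations or buffers and across linkers. Arrays, 3228 in all, were curated from the Consortium for Functional Glycomics database and kept only where the protein sequence was available.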

Aggrecan (Rattus norvegicus), NP_071526, sequence (chain, as listed by the source): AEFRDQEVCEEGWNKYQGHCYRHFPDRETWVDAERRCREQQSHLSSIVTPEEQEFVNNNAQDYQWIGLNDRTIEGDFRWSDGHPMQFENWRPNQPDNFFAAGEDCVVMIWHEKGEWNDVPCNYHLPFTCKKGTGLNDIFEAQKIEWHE
Neurocan (Homo sapiens), O14594, sequence (O14594 other isoform, or with tags, fused parts or gaps): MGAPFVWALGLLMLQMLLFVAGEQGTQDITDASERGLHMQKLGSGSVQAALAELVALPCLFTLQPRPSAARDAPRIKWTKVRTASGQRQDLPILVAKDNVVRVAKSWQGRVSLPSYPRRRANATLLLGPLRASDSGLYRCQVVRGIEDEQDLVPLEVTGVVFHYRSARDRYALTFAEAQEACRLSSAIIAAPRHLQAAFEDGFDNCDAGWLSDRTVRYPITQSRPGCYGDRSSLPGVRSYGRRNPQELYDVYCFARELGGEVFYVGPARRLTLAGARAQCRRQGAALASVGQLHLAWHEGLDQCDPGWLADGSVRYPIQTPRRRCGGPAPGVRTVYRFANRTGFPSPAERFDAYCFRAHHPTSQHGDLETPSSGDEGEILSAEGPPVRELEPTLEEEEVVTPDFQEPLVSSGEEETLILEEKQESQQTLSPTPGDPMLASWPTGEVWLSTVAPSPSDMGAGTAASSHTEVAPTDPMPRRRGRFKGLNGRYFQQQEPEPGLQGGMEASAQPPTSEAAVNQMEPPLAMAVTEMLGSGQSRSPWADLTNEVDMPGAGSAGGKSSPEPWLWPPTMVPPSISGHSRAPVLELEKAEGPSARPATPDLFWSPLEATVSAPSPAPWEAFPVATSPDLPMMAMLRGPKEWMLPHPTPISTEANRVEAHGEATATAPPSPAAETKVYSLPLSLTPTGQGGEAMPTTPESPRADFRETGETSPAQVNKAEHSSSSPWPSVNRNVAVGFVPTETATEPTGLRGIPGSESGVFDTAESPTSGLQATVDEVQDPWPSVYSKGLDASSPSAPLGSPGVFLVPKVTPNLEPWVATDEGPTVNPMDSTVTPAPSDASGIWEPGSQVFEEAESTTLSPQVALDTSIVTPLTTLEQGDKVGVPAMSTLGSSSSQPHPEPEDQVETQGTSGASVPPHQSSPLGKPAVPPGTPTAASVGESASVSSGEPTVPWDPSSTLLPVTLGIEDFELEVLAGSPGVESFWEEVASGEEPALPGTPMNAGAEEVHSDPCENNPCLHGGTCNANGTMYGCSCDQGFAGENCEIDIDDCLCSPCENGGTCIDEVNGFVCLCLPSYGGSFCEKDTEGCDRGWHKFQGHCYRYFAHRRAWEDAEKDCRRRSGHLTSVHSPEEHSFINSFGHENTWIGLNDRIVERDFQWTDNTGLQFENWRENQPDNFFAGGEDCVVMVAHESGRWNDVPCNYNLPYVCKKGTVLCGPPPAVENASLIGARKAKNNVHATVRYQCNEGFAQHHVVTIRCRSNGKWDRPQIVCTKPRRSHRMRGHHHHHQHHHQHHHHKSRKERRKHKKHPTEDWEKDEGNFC
6RG (Lolium perenne), sequence (chain, as listed by the source): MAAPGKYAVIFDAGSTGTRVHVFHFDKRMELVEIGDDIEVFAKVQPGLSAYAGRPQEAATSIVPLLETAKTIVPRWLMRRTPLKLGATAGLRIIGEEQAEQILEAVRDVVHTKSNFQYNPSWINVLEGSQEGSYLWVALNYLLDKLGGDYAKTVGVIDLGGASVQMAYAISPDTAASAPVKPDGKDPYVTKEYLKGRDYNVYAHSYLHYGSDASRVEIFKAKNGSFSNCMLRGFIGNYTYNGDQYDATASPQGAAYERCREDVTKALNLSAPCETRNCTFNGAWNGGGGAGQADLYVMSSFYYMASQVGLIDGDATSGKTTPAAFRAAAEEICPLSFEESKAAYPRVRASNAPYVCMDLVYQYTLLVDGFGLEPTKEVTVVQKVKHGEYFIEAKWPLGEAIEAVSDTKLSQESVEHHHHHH
C3b (Homo sapiens), P01024, sequence (P01024 23-667): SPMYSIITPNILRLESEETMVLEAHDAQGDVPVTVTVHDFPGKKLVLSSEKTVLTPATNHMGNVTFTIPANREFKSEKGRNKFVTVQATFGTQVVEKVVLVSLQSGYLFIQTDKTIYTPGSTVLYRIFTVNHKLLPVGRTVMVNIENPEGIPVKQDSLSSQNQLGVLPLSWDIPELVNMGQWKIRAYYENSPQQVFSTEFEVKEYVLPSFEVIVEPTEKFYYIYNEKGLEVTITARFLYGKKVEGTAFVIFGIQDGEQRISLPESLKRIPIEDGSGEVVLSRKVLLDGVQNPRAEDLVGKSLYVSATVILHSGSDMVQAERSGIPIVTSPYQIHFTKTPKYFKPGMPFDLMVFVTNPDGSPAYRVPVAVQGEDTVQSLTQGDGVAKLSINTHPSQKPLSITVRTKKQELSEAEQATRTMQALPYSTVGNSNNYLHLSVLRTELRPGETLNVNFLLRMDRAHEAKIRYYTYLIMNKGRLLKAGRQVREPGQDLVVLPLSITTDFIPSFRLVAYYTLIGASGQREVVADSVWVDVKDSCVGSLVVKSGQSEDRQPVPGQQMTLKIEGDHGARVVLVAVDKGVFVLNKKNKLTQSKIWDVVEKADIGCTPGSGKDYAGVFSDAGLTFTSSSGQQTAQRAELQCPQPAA
Regenerating Gene IV (Homo sapiens), Q9BYZ8, sequence (Q9BYZ8 whole entry, looked up): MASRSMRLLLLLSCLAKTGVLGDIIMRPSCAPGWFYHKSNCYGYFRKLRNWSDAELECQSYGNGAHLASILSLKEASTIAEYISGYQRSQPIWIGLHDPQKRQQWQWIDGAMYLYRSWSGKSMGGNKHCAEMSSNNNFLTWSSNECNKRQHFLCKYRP
Avaren (Actinomycete K97), sequence (chain, as listed by the source): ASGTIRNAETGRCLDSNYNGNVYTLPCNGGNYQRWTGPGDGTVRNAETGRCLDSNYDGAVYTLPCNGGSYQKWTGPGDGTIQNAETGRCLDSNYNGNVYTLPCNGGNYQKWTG

Row | Substance | glycan array binding signal (z-score)
1 | 6RG (Lolium perenne) | 6.36
2 | Aggrecan (Rattus norvegicus), NP_071526 | 0.002
3 | Avaren (Actinomycete K97) | 0.952

System: Gal(b1-3)[Fuc(a1-4)]GlcNAc(b1-3)Gal(b1-3)[Fuc(a1-4)]GlcNAc
Assay: as above
Conditions: glycan notation: IUPAC condensed, linker removed
Procedure, shortened: as §1

Row | Substance | glycan array binding signal (z-score)
4 | Regenerating Gene IV (Homo sapiens), Q9BYZ8 | -0.411
5 | Aggrecan (Rattus norvegicus), NP_071526 | 0.137
6 | C3b (Homo sapiens), P01024 | 0.483
7 | Neurocan (Homo sapiens), O14594 | 2.48
